Test results from PubChem BioAssay (Tox21).
Where “and” joins values, the source holds several entries; their conditions need not be identical. Equal entries are not always repeated. Results filed as inconclusive are left out. A call without a number means that no potency is given here. Calls of active or inactive are those of the source. The call rests on the fitted dose curve; in most records, active means well fitted cell-killing curve with a large enough effect in the repeat runs; inconclusive means weak or mixed curves, or effect the other way; inactive means flat fitted curve, though single readings scatter.

Assay: cAMP Responsive Elements (CRE) small molecule antagonists, cell-based qHTS assay: qHTS cell viability counter screen (AID 2060913); further: nearly all actives have a fitted effect of over 40% in size
Conditions: CRE-bla HEK293T viability, CellTiter-Glo luminescence, 5 h; series mostly up to 92.4 µM
Summary of the method: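 Viability of NKH477-stimulated (0.25 uM final) CRE-bla HEK293T cells is measured by CellTiter-Glo luminescence following 3 hrs compound exposure at 37 C.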
Potency means the concentration at half of the fitted maximal effect.

Row | Structure (SMILES) | Potency | viability change, negative = cytotoxic
1 | COc1c(N2CCNC(C)C2)c(F)cc2c(=O)c(C(=O)O)cn(C3CC3)c12 (stereo not given) | inactive | –
2 | Cc1ncc(COP(=O)(O)O)c(C=O)c1O | inactive | –
3 | CC(=O)OCC(=O)NCCCOc1cccc(CN2CCCCC2)c1 | inactive | –
4 | C=C(C)C(=O)OCCOCCOC(=O)C(=C)C | inactive | –
5 | CCCCCCCCCCCC[N+](C)(C)C | 54.3 µM (active) and 61.1 µM (active) and 68.6 µM (active) | –
6 | COc1cc(OC)c(C(=O)CCCN2CCCC2)c(OC)c1 | inactive | –
7 | Nc1ccc(F)cc1 | inactive | –
8 | C[N+]1(CC2COC(c3ccccc3)(c3ccccc3)O2)CCCCC1 (stereo not given) | – | 0.835% [at 18.9 µM] (inactive)
9 | CCOC(=O)c1ccc(OCCN2C[C@H](O)[C@@H](O)[C@H](O)[C@H]2CO)cc1 | inactive | –
10 | C/C=C/C=C/C=O | inactive | –
11 | CN1CCN(CCC(=O)N2c3ccccc3Sc3ccc(C(F)(F)F)cc32)CC1 | inactive | –
12 | CC/C=C\CCCCCCCCCCOC(C)=O | inactive | –
13 | CCC(C)(C)C(=O)O | inactive | –
14 | CC(NN)c1ccccc1 (stereo not given) | – | -0.733% [at 18.9 µM] (inactive)
15 | CC(C)Nc1ccc(NC(C)C)c2c1C(=O)c1ccccc1C2=O | inactive | –
16 | CC(C)OC(=O)c1ccccc1C(=O)OC(C)C | inactive | –
17 | Cc1nc2n(c(=O)c1CCN1CCC(C(=O)c3ccc(F)cc3)CC1)CCS2 | inactive | –
18 | CC(C)OB(OC(C)C)OC(C)C | inactive | –
19 | Cc1onc(-c2c(Cl)cccc2Cl)c1C(=O)Cl | inactive | –
20 | CC(C)COC(=O)CC(C(=O)OCC(C)C)S(=O)(=O)O (stereo not given) | inactive | –

Row | Structure (SMILES) | Potency | viability change, negative = cytotoxic
21 | Cc1c(C)n(Cc2ccccc2)c2ccc(C(=O)OCCN(C)C)cc12 | inactive | –
22 | Oc1ccc2c(c1)OC[C@@H](N1CCC(O)(c3ccc(F)cc3)CC1)[C@H]2O | inactive | –
23 | Cc1ccc2oc(CN(Cc3ccccc3)C(=O)Nc3c(F)cc(F)cc3F)c(-c3ccc(Cl)cc3)c2c1 | inactive | –
24 | O=c1cc(-c2ccccc2)oc2ccccc12 | inactive | –
25 | CC(C)COC(=O)c1ccc(N)cc1 | inactive | –
26 | COc1ccc(COC=O)cc1 | inactive | –
27 | CCN[C@H]1C[C@H](C)S(=O)(=O)c2sc(S(N)(=O)=O)cc21 | inactive | –
28 | COC(C(=O)O)c1ccccc1 (stereo not given) | inactive | –
29 | Cc1ccccc1C(OCCN(C)C)c1ccccc1 (stereo not given) | inactive | –
30 | CC(C)N=C(N)/N=C(\N)Nc1ccc(Cl)cc1 | inactive | –
31 | COCCOCC(OC)OC | inactive | –
32 | C[C@@H]1C[C@H]2O[C@@]3(O[C@@H]2C(C)(C)O)[C@H](O)[C@@]2(C)[C@@H]4CC[C@H]5C(C)(C)[C@@H](O[C@@H]6OC[C@@H](O)[C@H](O)[C@H]6O)CC[C@@]56C[C@@]46CC[C@]2(C)[C@@H]13 | inactive | –
33 | CC[C@@]1(O)C(=O)OCc2c1cc1n(c2=O)Cc2c-1nc1ccccc1c2/C=N/OC(C)(C)C | inactive | –
34 | C=C(C)C(=O)OCCOC1CC2CC1C1C=CCC21 (stereo not given) | inactive | –
35 | Cc1cccc(N(C)C(=S)Oc2ccc3c(c2)C2CCC3C2)c1 (stereo not given) | inactive | –
36 | CCN(CC#N)c1cccc(C)c1 | inactive | –
37 | OC[C@]1(O)OC[C@@H](O)[C@H](O)[C@@H]1O | inactive | –
38 | CC1=NN(c2cccc(S(=O)(=O)O)c2)C(=O)C1 | inactive | –
39 | CC(C)COC(=O)c1ccc(O)cc1 | inactive | –
40 | CCCCc1nc2cccnc2n1Cc1ccc(-c2ccccc2-c2nnn[nH]2)cc1 | inactive | –
